“And” between values parts separate entries of the source, which are not always exact repeats. Equal values may be shown once. Inconclusive results are not listed. The source made the active and inactive calls. Unless noted, the call rests on the fitted dose curve; in most records, active means well fitted curve in the direction sought with a large enough effect; inconclusive means small, poorly fitted or top-dose-only effect, or another doubt; inactive means no such curve, though single readings can be large; an effect the other way counts as inactive or inconclusive.
What was measured:
[1] = Cell Viability - HUV-EC-C (AID 542);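 further: cells exposed to compound for 40 hours; on the % scale 0 is the no-effect control and ±100 the full control effect; nearly all actives have a fitted effect of over 35% in size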
Procedure, shortened: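 Luminescent ATP read-out (CellTiter-Glo, 20 min room temperature) after 40 hr compound treatment of HUV-EC-C cells at 37 °C. Concentration-response data fitted with the standard Hill equation to give AC50; tamoxifen and doxorubicin served as positive controls.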

[2] = Cellular Toxicity (caspase-3) HUV-EC-C (AID 656);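 further: 0% = DMSO basal and 100% = 100 µM tamoxifen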
Procedure, shortened: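 Luminescent Caspase-Glo 3/7 readout after 16 h, 37 °C compound exposure of HUV-EC-C endothelial cells, 1000 per well, complete medium. AC50 derived by Hill fitting, with DMSO as baseline and 100 uM tamoxifen as full activation.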

[3] = Cellular Toxicity (caspase-3) N2a (AID 665);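 further: compound exposure lasted 16 h at 37 °C before readout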
Procedure, shortened: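 Luminescent Caspase-Glo 3/7 readout in N2a mouse neuroblastoma cells after 16 h compound exposure at 37 °C. Signal scaled to DMSO (basal) and 10 uM staurosporine (100%). Concentration-response fitted with Hill equation for AC50.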

[4] = target: Cytochrome P450 3A4 (Homo sapiens) (UniProt P08684); assay: qHTS Assay for Inhibitors and Substrates of Cytochrome P450 3A4 (AID 884); further: on the % scale 0 is the no-effect control and ±100 the full control effect; nearly all actives have a fitted effect of over 50% in size
Chain of Cytochrome P450 3A4 (Homo sapiens) (P08684 whole entry, looked up): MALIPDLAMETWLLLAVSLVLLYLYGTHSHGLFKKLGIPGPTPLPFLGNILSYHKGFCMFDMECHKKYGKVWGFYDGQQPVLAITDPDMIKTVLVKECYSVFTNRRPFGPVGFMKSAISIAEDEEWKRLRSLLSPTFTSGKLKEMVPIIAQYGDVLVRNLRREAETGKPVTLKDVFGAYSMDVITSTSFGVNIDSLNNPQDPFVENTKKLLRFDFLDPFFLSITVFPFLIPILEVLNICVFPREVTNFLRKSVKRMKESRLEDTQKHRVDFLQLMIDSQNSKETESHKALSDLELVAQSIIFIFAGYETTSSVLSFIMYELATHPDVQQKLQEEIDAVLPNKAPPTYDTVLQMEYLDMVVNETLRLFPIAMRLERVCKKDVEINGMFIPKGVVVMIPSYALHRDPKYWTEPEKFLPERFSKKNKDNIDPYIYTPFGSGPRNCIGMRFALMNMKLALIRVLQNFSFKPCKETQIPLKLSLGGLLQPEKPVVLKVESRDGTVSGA
Procedure, shortened: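 Luminescent readout of luciferin produced by CYP3A4 (20 nM) dealkylation of Luciferin-PPXE, 25 uM (its KM). NADPH-driven reaction ran 60 min at RT after 10 min compound preincubation; data scaled to 57 uM ketoconazole as 100% inhibition.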

[5] = MultiTox-Fluor Cytotoxicity Assay - LYMP1-003 - Dead Cells (AID 961); further: nearly all actives have a fitted effect of over 70% in size
Procedure, shortened: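 Dead-cell protease release, detected as bis-AAF-R110 fluorescence at 485/520 nm, was measured in LYMP1-003 cells after 16 h compound treatment at 37 C. AC50 values came from Hill-modeled qHTS curves normalized to DMSO (0%) and 15 uM tetraoctylammonium bromide (100%).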

[6] = Cell Viability - LYMP2-003 (AID 965);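 further: cells exposed to compounds for 24 h before reading; nearly all actives have a fitted effect of over 50% in size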; further: potency means the concentration at half of the fitted maximal effect;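 on activity change, negative = cytotoxicity: 0% = DMSO only and full effect = 92 µM tetraoctylammonium bromide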
Procedure, shortened: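 CellTiter-Glo luminescence quantified ATP loss after 24 h compound treatment of LYMP2-003 lymphoblastoid cells at 37 C. Titration series were fitted with the standard Hill equation to give AC50.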

[7] = target: Estrogen receptor (Homo sapiens) (UniProt P03372); assay: qHTS assay for small molecule antagonists of estrogen receptor alpha signaling (AID 588513; active means well fitted curve in the direction sought with a large enough effect in the signal ratio, with a control signal flat, not every such curve was filed as active; the % refers to the signal ratio; further: on the % scale 0 is the no-effect control and ±100 the full control effect)
Chain of Estrogen receptor (Homo sapiens) (P03372 whole entry, looked up): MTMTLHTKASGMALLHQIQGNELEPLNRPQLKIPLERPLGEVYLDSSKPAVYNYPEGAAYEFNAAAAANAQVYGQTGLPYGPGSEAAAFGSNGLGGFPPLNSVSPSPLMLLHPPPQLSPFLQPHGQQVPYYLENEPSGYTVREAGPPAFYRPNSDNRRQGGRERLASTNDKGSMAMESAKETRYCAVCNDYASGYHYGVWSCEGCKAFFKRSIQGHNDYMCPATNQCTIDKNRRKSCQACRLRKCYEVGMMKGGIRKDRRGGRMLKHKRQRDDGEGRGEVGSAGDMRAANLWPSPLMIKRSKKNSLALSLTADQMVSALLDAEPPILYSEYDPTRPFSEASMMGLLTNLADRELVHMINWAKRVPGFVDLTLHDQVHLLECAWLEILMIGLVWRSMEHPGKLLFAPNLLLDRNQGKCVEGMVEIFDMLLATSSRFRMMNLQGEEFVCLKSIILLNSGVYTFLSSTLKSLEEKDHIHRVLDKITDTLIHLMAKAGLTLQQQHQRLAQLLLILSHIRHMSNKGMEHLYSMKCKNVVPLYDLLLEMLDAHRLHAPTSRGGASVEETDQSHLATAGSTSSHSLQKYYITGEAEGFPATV
Procedure, shortened: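 Antagonist mode: inhibition of 0.5 nM 17-beta-estradiol-driven beta-lactamase reporter in HEK 293 ER-alpha-UAS-bla cells, 18 h at 37C, CCF4 readout after 2 h at RT. Normalised to estradiol and DMSO; titration fitted to Hill.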

[8] = target: Estrogen receptor (Homo sapiens) (UniProt P03372); assay: qHTS assay for small molecule agonists of estrogen receptor alpha signaling (AID 588514; calls by dose curve;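 further: 0% = vehicle only and 100% = reference agonist; nearly all actives have a fitted effect of over 70% in size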)
Procedure, shortened: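 Read-out: CCF4 fluorescence from a beta-lactamase reporter in ER-alpha-UAS-bla HEK 293 cells after 18 hrs of compound exposure at 37 C. Normalized to 20 nM 17-beta-estradiol (100%) and DMSO (0%).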

[9] = target: Glucocorticoid receptor (Homo sapiens) (UniProt P04150); assay: qHTS assay for small molecule antagonists of glucocorticoid receptor signaling (AID 588533; active means well fitted inhibition curve with a large enough effect in the signal ratio, with a control signal flat, not every such curve was filed as active; the % refers to the signal ratio;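 further: cells stimulated with 2 nM dexamethasone as agonist; on the % scale 0 is the no-effect control and ±100 the full control effect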)
Chain of Glucocorticoid receptor (Homo sapiens) (P04150 whole entry, looked up): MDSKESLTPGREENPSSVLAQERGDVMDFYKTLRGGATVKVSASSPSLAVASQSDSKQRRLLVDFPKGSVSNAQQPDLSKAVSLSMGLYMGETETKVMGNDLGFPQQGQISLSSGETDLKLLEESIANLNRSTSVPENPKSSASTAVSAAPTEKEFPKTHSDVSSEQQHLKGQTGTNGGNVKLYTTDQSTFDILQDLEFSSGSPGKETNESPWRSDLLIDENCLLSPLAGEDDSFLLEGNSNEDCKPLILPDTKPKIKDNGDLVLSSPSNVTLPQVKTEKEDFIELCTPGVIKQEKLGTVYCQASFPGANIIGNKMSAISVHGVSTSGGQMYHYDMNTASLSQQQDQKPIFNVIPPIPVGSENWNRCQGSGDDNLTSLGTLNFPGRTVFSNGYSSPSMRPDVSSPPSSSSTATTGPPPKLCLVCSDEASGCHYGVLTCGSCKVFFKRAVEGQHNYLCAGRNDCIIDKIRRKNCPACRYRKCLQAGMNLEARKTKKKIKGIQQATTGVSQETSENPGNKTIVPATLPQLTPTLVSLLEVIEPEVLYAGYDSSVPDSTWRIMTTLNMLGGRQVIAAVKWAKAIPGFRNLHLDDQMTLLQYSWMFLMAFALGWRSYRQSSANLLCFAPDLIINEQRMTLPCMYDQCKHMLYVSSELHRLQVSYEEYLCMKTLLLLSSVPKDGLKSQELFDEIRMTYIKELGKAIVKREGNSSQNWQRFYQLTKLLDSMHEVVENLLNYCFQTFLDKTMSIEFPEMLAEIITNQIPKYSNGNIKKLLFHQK
Procedure, shortened: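 Antagonist-mode qHTS: compound titrations added to GRE-bla HeLa cells, then dexamethasone 2 nM final; 18 h, 37 C. CCF4 FRET fluorescence normalized to dexamethasone and DMSO; IC50 from Hill fit.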

[10] = target: Vitamin D3 receptor (Homo sapiens) (UniProt P11473); assay: qHTS assay for small molecule antagonists of vitamin D receptor signaling (AID 588541; calls by dose curve;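 further: receptor activated by calcitriol during compound treatment; on the % scale 0 is the no-effect control and ±100 the full control effect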)
Chain of Vitamin D3 receptor (Homo sapiens) (P11473 whole entry, looked up): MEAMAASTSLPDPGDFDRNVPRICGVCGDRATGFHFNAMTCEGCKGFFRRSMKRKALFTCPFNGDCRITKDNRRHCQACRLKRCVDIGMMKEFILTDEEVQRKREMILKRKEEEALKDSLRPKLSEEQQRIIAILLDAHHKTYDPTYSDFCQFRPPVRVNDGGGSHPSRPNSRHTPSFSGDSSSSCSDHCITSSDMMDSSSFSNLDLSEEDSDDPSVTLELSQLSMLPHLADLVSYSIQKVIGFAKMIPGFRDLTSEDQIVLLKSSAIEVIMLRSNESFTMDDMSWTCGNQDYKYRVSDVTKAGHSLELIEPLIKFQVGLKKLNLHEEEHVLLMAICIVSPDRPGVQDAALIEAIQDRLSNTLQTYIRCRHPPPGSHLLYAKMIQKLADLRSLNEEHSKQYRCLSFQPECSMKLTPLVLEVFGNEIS
Procedure, shortened: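 VDR-UAS-bla HEK293T cells (2000/well, 2% charcoal-stripped FBS) were treated with titrated compounds plus 1-alpha,25-dihydroxyvitamin D3 (50 nM or 3 nM final) for 16 h at 37 C. CCF4 beta-lactamase fluorescence was read; Hill fits gave IC50.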

[11] = qHTS assay for small molecule agonists of the antioxidant response element (ARE) signaling pathway (AID 651741; active means well fitted activation curve with a large enough effect in the signal ratio; the % refers to the signal ratio; further: potency means the concentration at half of the fitted maximal effect; on activation: % of control where 0% means no effect)
Procedure, shortened: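 Beta-lactamase reporter expression driven by the antioxidant response element in HepG2 cells was detected by fluorescence with LiveBLAzer B/G FRET substrate (2 h, room temperature) following 16 h compound treatment at 37 C.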

[12] = qHTS assay for small molecule activators of the nuclear factor-kappa B (NF-kB) signaling pathway (AID 651749; active means well fitted activation curve with a large enough effect in the signal ratio; the % refers to the signal ratio; further: % of control where 0% means no effect); details: NF-kB-bla ME-180 cells, beta-lactamase FRET ratio, 16 h; hits give high values
Procedure, shortened: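 Beta-lactamase reporter expression, controlled by NF-kB response elements in ME-180 cells, was quantified fluorometrically via FRET disruption; cells at 2,000/well had been incubated with 23 nL test compound for 16 hr.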

[13] = target: Nuclear receptor ROR-gamma (Homo sapiens) (UniProt P51449); assay: qHTS assay for small molecule antagonists of the retinoid-related orphan receptor gamma (ROR-gamma) signaling pathway (AID 651802); further: nearly all actives have a fitted effect of over 60% in size; further: potency means the concentration at half of the fitted maximal effect
Chain of Nuclear receptor ROR-gamma (Homo sapiens) (P51449 whole entry, looked up): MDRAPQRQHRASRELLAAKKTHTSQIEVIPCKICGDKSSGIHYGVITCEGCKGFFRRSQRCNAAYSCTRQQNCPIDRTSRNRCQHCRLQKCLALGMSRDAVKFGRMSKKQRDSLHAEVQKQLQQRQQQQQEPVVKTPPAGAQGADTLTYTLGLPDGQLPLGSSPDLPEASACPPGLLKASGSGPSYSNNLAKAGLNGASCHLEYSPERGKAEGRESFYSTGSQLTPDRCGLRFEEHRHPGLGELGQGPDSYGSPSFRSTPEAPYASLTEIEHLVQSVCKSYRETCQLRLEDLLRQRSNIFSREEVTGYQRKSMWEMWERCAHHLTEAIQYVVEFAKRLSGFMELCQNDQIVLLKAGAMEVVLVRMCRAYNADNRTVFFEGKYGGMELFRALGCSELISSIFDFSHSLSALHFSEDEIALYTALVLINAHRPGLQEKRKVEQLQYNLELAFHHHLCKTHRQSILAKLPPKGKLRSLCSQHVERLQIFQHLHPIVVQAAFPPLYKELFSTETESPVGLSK
Procedure, shortened: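 Luciferase read-out: ONE-Glo luminescence after 30 min at room temperature, following 16hr doxycycline induction at 37C, 5% CO2 of CHO cells with TET-inducible ROR and RORE-LUC reporter; decreased luminescence = reduced reporter activity.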

[14] = qHTS assay for small molecule agonists of the antioxidant response element (ARE) signaling pathway measured by Nrf2-dependant transcriptional activity - cell viability counter screen (AID 720653; active means well fitted curve in the direction sought with a large enough effect in the repeat runs; an effect the other way counts as inactive or inconclusive; further: on the % scale 0 is the no-effect control and ±100 the full control effect); details: ARE-bla HepG2 viability, CellTiter-Glo ATP luminescence, 16 h; max response: hits give low values
Procedure, shortened: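 ARE-bla HepG2 cells (2,000/well) rested 5 hrs at 37C/5% CO2, then exposed to compounds in DMSO for 16 hrs. Viability was read in the same wells as intracellular ATP by luminescence, 30 min at room temperature after reagent addition.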

[15] = qHTS assay for cell viability of HEK293 cells (AID 743288); details: ATP luminescence (CellTiter-Glo), 18 h; max response: hits give low values; further: on the % scale 0 is the no-effect control and ±100 the full control effect; nearly all actives have a fitted effect of over 50% in size
Procedure, shortened: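 Readout is luciferase-coupled ATP content (CellTiter-Glo luminescence, 30 min room temperature) as a measure of metabolically competent cells. Parental HEK293 cells were plated 5 h or more before compound addition, then treated 18 h at 37 C.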

[16] = qHTS assay for small molecule activators of the human pregnane X receptor (PXR) signaling pathway (AID 720659; call rule not given here; further: 0% is about no effect)
[17] = Cellular Toxicity (caspase-3) H-4-II-E (AID 663); details: Potency: caspase-3 activation;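 further: cells exposed to compound for 16 hr before readout; 0% = DMSO basal and 100% = 100 µM tamoxifen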
Procedure, shortened: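 Caspase 3/7 activation measured in H-4-II-E cells in complete culture medium after 16 hr treatment at 37 °C, using luciferase-coupled substrate readout; AC50 values come from Hill-equation fits of normalized concentration-response data.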

[18] = MultiTox-Fluor Cytotoxicity Assay - LYMP1-003 - Live Cells (AID 962);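 further: 0% = DMSO only and full loss = 92 µM tetraoctylammonium bromide; cytotoxic hits lower the live-cell protease signal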
Procedure, shortened: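 Readout: live-cell fluorescence (Ex/Em=405/510) from GF-AFC cleavage after 60 min MultiTox-Fluor reagent at room temperature. Lymphoblastoid LYMP1-003 cells, 16 hr compound treatment, 37 C. Concentration-response fitted to standard Hill equation for AC50.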

[19] = Cell Viability - NIH 3T3 (AID 541); details: NIH 3T3 cell viability, qHTS; activity change, negative = cytotoxicity: at 92.2 µM (top of the series);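 further: cells exposed to compound for 40 hours; plate controls were DMSO alone for no effect and tamoxifen positive control for full effect; nearly all actives have a fitted effect of over 25% in size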
Procedure, shortened: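 qHTS format; 40 hr compound exposure, 37 °C; CellTiter-Glo luminescence (cellular ATP) read-out after 20 min at RT. Decrease in ATP = cytotoxicity; AC50 from standard Hill fit.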

[20] = Cellular Toxicity (caspase-3) NIH 3T3 (AID 666);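 further: 0% = DMSO basal and 100% = 100 µM tamoxifen stimulation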
Procedure, shortened: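 NIH 3T3, 1000 cells/well, 5 hr settle then 16 hr compound at 37°C; Caspase-Glo 3/7, 20 min RT, luminescence. DMSO = basal, 100 uM tamoxifen = 100%. Hill-equation AC50, qHTS.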

CC(/C=C/C=C(C)/C=C/C(=O)O)=C\C=C\C=C(C)\C=C\C=C(C)\C=C\C(=O)O
inactive: Potency [1] | Potency [2] | outcome [3] | Potency [4] | Potency [5] | outcome [7] | Potency [8] | Potency [9] | Potency [10] | activation [12] -1.49% | Potency [13] | max response [14] -1.24% | max response [15] -0.748% | outcome [16]
active: Potency [6] 50.1 µM | Potency [11] 37.6 µM

NC(=O)Nc1nc2ccccc2[nH]1
inactive: Potency [2] | Potency [17] | outcome [3] | Potency [4] | Potency [5] | Potency [18] | Potency [6] | outcome [7] | Potency [8] | Potency [10] | Potency [11] | activation [12] -0.124% | Potency [13] | max response [15] -5.65%

Nc1cnn([C@@H]2O[C@H](CO)[C@@H](O)[C@H]2O)c(=O)n1
inactive: activity change, negative = cytotoxicity [19] 4.75% | Potency [1] | Potency [2] | Potency [17] | outcome [3] | Potency [4] | Potency [5] | outcome [7] | Potency [8] | Potency [9] | Potency [10] | Potency [11] | max response [15] 3.95% | outcome [16]
active: Potency [13] 5.31 µM

Nc1cc([N+](=O)[O-])ccc1O
active: Potency [11] 29.8 µM and 12.2 µM | Potency [13] 23.7 µM
inactive: Potency [1] | Potency [17] | outcome [3] | outcome [20] | Potency [4] | Potency [18] | Potency [9] | Potency [10] | activation [12] -0.245% and -0.938% | max response [14] -7.79% and -12.9% | max response [15] 11.2% and -4.43% | outcome [16]

CC(=O)CC(=O)Nc1ccccc1
inactive: activity change, negative = cytotoxicity [19] -3.89% | Potency [17] | outcome [20] | Potency [4] | Potency [18] | Potency [6] | Potency [9] | Potency [10] | Potency [11] | activation [12] -0.0343% and 0.349% | max response [14] -0.0894% and -4.18% | max response [15] 2.12% and -0.894% | outcome [16]

O=[N+]([O-])c1ccccc1Nc1ccccc1
inactive: activity change, negative = cytotoxicity [19] -20.1% | Potency [1] | Potency [2] | outcome [3] | Potency [4] | Potency [18] | Potency [6] | outcome [7] | Potency [8] | Potency [9] | Potency [10] | max response [14] -2.68% | max response [15] -4.25% | outcome [16]

Clc1nc2ccccc2nc1Cl
inactive: Potency [1] | Potency [17] | outcome [3] | Potency [4] | Potency [5] | Potency [18] | outcome [7] | Potency [8] | Potency [9] | Potency [10] | activation [12] -0.675% | Potency [13] | max response [15] -15.1%
active: activity change, negative = cytotoxicity [19] -143%

C=CC(=O)CC
inactive: activity change, negative = cytotoxicity [19] -11.9% | Potency [1] | outcome [20] | Potency [4] | Potency [18] | Potency [6] | Potency [10] | Potency [13] | max response [14] -0.839% | max response [15] -3.35%

Cc1c(N)cccc1Cl
inactive: activity change, negative = cytotoxicity [19] -0.783% | Potency [1] | Potency [2] | Potency [17] | outcome [3] | outcome [20] | Potency [4] | Potency [18] | Potency [6] | outcome [7] | Potency [8] | Potency [9] | Potency [10] | Potency [11] | activation [12] 0.113% | Potency [13] | max response [14] -6.28% | outcome [16]

— PubChem BioAssay (NCATS)
